High-throughput results: PubChem, National Center for Advancing Translational Sciences (NCATS)
An excerpt weighted towards active compounds, which were near 8% of everything screened.
HT1080-NT tox – qHTS for induction of synthetic lethality in tumor cells producing 2HG: qHTS for the HT-1080-NT fibrosarcoma cell line; AID 686970, 2013; HT-1080-NT fibrosarcoma viability, CellTiter-Glo ATP luminescence, 48 h; Potency, µM (series often up to 46.1 µM), actives largely listed as cytotoxic; 360,000 tested, 1.6% active;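 further: NT is the 2HG producing partner of a matched IDH1 knockdown line; nearly all actives have a fitted effect of over 55% in size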
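HT-1080-NT fibrosarcoma cells (2HG-overproducing), 750 cells/well in RPMI with 5% FBS, dosed after 2 h and incubated 48 h at 37C. CellTiter-Glo luminescence normalized to DMSO and no-cell wells; concentration-response curves fitted and classed.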
HT1080 IDH1KD tx – qHTS for induction of synthetic lethality in tumor cells producing 2HG: qHTS for the HT-1080-IDH1KD cell line | Potency, µM (doses to about 46.1 µM), usual class: cytotoxic | 360,000 tested, 2% active | HT-1080 IDH1 knockdown viability, ATP luminescence, 48 h
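Using the IDH1-knockdown HT-1080 line run in the same batch and compound series as the NT line, viability after 48 h at 37 °C was determined by CellTiter-Glo luminescence and expressed as % activity.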
KB-V1 cytotox – qHTS assay for MDR1-selective chemotherapeutics: Primary screen using the drug-selected MDR subline cells KB-V1; Potency, µM (doses to about 46.1 µM), hits mostly cytotoxic; 400,000 tested, 3.4% active; KB-V1 MDR cells viability, CellTiter-Glo, 72 h; further: nearly all actives have a fitted effect of over 60% in size
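Cytotoxicity toward P-gp-expressing KB-V1 cells was determined as loss of CellTiter-Glo luminescence after 72 h at 37 degrees C. Compounds were tested in quantitative HTS format across a concentration range, with curves fitted to normalized data.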
SW480 rereplic – A quantitative high throughput screen for small molecules that induce DNA re-replication in SW480 colon adenocarcinoma cells; 340,000 tested, 1.8% active; SW480 DNA re-replication, Hoechst DNA content imaging, 48 h; Potency, µM (top dose mostly 46.1 µM), most hits filed as activators; further: nearly all actives have a fitted effect of over 55% in size
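SW480 cells exposed to compounds for 48 hr at 37 C, 5% CO2, then Hoechst-stained 40 min. Nuclear DNA content imaged by fluorescence scanning (405 nm excitation, 500-530 nm emission); re-replication scored as increased high-intensity nuclei.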
KB-3-1 cytotox – qHTS assay for MDR1-selective chemotherapeutics: Primary screen using the parental adenocarcinoma cell KB-3-1; KB-3-1 viability, CellTiter-Glo ATP luminescence, 72 h; Potency, µM (top dose mostly 46.1 µM), hits mostly cytotoxic; 400,000 tested, 1.4% active; AID 1347075, 2019; further: nearly all actives have a fitted effect of over 60% in size
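Cytotoxicity measured as CellTiter-Glo luminescence after 72 h at 37 C. Compound titrations were pinned onto drug-naive KB-3-1 parental adenocarcinoma cells grown in DMEM with 10% FBS, and normalized data fitted to concentration-response curves.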
MCF10A rereplic – A quantitative high throughput screen for small molecules that induce DNA re-replication in MCF 10a normal breast cells; MCF 10A DNA re-replication, Hoechst nuclear intensity, 48 h; AID 624296, 2012; Potency, µM (titrated, usually from 46.1 µM), actives largely listed as activators; 350,000 tested, 2.9% active; further: nearly all actives have a fitted effect of over 50% in size
Numbers stand for hits; n = inactive; u = inconclusive; x = no result given. The call rests on the fitted dose curve; in most records, active means well fitted curve in the direction sought with a large enough effect; inconclusive means small, poorly fitted or top-dose-only effect, or another doubt; inactive means no such curve, though single readings can be large; an effect the other way counts as inactive or inconclusive.

SMILES	HT1080-NT tox	HT1080 IDH1KD tx	KB-V1 cytotox	SW480 rereplic	KB-3-1 cytotox	MCF10A rereplic
CCCCC(=O)NC(Nc1sc2c(c1C(N)=O)CCCC2)(C(=O)OCC)C(F)(F)F (centres undefined)	n	n	n	2.91µM	n	n
O=C(c1ccc(Br)cc1)N(Cc1nc2ccccc2c(=O)[nH]1)C1CCCC1	u	23µM	u	u	16µM	n
CC1CCc2nc3ncn(Cc4cccc(F)c4)c(=O)c3cc2C1 (centres undefined)	x	x	n	x	n	x
CCC1=NN(C(=O)c2ccc(Br)cc2)C(O)(c2ccc(C)cc2)C1 (centres undefined)	n	n	n	n	n	n
Cc1nc(N2CCN(Cc3ccccc3)CC2)nc2c1C(=O)CC(c1ccco1)C2 (centres undefined)	n	n	8.2µM	n	u	u
